Of roughly 7,900 targets only a part is listed; those with a hit were picked by preference. About 0.6% of all pairs of compound and target were hits. Unmarked numbers belong to inactive results.
The targets below were run with C#Cc1cccc(Nc2ncnc3cc(OCCOC)c(OCCOC)cc23)c1 [erlotinib] (assay: log2 fold change, soluble protein after heating vs DMSO (PISA); higher = thermal stabilisation; K562 cells, 10 uM, 30 min; active = over 0.2 and 3.5 SD of the protein, either way, in both replicates (recomputed)).
Summary of the method: (§1)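 Quantification of soluble protein used TMTpro 16plex LC-MS/MS, with channel sums equalised. Samples were the supernatant after 21,000xg for 90 min of pooled aliquots from K562 cells (2×10^6 cells/mL) treated with 10 μM compound for 30 min, heated for 3 min over 48°C-58°C, and extracted in PBS with 0.5% NP-40 at 4°C. Values, from duplicates, describe thermal stability against control samples on a log2 fold-change scale.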

Sequence of UniProt Q7L590 (Q7L590 whole entry, looked up): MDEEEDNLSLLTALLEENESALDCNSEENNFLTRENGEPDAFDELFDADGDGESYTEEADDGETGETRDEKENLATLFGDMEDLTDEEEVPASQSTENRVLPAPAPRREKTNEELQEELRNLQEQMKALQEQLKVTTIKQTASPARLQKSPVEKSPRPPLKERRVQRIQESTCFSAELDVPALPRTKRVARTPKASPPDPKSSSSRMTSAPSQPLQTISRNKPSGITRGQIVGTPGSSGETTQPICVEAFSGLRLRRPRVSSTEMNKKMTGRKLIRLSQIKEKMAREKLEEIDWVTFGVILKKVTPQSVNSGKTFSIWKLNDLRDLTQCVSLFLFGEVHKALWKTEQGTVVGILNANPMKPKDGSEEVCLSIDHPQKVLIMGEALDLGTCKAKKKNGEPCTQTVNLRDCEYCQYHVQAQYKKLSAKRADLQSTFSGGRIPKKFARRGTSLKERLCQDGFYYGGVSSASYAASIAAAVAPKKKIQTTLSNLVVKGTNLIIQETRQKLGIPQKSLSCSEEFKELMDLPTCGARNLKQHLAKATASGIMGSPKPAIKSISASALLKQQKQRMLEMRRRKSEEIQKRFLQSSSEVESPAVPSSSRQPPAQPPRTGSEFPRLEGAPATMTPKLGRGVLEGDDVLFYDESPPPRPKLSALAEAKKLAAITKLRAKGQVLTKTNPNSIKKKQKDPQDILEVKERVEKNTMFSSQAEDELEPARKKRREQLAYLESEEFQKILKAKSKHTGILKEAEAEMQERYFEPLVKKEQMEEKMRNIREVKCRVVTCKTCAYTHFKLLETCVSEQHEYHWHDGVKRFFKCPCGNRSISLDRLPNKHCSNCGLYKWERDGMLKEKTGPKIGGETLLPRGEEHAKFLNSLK
Sequence of UniProt P43361 (P43361 whole entry, looked up): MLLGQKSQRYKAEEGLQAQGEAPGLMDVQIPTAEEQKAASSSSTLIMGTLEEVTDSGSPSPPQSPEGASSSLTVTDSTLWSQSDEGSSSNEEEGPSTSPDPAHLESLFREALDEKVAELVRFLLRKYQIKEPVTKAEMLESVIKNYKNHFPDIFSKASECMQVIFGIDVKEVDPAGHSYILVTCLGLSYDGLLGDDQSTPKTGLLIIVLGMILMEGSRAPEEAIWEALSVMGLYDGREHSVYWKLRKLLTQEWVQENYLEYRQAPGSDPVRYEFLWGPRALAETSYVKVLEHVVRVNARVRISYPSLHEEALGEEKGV
Sequence of UniProt Q9P244 (Q9P244 whole entry, looked up): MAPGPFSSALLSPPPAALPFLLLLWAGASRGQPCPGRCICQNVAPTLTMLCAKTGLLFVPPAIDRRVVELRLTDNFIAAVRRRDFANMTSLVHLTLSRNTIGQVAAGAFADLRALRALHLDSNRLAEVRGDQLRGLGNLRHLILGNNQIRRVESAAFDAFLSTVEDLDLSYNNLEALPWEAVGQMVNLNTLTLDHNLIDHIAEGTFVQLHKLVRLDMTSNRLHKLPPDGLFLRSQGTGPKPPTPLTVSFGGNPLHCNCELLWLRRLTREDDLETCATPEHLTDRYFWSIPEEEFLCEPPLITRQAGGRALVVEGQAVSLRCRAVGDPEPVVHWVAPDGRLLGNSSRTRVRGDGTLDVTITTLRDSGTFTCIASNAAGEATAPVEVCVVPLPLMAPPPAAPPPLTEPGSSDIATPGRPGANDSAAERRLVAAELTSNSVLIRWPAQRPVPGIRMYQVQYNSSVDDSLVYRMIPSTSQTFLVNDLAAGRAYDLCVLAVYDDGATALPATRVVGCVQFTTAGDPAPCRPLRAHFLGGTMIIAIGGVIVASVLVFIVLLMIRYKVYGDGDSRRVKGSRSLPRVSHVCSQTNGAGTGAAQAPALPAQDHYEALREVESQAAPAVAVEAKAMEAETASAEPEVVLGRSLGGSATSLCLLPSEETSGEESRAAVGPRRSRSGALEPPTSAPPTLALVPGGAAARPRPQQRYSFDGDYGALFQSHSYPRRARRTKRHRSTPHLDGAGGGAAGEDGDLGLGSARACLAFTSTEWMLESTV
Sequence of UniProt Q6NUT3 (Q6NUT3 whole entry, looked up): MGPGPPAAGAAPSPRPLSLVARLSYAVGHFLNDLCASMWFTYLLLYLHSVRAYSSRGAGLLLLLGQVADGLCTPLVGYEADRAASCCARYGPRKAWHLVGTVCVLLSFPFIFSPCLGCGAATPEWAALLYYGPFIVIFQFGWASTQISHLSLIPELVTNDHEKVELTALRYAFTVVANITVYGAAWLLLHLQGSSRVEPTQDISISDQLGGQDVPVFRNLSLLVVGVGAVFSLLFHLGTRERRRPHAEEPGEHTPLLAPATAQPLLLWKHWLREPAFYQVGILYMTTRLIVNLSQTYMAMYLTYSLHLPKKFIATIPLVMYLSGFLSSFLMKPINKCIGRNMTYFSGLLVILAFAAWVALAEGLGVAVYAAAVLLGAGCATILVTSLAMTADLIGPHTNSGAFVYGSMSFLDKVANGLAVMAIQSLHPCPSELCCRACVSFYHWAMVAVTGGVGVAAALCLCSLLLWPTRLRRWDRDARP
Sequence of UniProt Q71SY5 (Q71SY5 whole entry, looked up): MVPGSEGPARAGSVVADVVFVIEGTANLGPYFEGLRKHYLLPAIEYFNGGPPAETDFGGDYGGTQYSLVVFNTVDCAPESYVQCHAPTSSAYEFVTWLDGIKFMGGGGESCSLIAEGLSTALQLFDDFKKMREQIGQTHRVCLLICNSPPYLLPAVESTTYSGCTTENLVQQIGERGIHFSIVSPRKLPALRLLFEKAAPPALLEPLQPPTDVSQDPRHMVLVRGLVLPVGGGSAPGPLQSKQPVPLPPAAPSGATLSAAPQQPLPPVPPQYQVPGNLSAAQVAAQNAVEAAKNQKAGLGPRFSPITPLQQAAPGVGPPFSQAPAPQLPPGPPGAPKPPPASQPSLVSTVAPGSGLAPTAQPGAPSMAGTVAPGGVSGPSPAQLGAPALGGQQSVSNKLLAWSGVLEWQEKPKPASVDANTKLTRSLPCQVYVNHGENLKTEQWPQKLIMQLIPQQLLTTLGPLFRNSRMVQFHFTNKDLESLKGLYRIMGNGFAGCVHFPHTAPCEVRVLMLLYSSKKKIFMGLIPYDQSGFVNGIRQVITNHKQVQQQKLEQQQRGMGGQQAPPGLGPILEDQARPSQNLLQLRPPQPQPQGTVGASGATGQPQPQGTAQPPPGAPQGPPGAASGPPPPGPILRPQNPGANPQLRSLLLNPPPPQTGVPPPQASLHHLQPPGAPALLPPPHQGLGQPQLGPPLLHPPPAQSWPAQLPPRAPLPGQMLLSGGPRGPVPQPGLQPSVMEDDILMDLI
Sequence of UniProt P28290 (P28290 whole entry, looked up): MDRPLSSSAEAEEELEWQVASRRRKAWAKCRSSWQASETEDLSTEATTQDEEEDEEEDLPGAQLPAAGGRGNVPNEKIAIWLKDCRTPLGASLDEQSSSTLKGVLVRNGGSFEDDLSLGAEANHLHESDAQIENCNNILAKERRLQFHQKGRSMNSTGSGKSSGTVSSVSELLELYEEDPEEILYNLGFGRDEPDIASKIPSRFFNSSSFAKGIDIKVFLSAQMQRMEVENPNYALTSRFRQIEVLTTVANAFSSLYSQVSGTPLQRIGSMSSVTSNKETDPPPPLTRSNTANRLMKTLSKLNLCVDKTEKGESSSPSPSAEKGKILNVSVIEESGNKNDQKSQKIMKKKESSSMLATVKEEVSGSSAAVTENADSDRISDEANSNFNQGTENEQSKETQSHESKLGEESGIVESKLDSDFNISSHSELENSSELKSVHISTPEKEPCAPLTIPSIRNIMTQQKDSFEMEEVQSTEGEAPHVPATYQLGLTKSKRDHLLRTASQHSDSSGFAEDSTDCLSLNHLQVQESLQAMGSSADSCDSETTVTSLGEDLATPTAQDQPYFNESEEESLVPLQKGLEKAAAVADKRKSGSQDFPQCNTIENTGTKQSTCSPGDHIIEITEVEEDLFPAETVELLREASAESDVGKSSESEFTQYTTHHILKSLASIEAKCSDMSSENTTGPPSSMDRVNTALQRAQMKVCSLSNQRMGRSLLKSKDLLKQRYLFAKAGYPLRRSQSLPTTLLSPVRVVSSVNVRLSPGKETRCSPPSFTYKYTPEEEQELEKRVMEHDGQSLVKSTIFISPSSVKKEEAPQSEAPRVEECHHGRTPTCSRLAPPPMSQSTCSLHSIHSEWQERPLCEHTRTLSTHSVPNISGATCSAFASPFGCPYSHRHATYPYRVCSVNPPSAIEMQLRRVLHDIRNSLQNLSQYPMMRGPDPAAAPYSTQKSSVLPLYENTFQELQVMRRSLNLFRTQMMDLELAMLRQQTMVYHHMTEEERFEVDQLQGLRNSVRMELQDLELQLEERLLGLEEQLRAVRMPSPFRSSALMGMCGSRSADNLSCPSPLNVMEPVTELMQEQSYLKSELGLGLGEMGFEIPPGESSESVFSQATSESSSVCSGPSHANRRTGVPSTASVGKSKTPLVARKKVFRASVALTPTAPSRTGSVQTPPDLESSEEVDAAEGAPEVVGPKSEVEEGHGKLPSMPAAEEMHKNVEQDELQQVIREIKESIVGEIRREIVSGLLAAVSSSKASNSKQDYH
Sequence of UniProt O95279 (O95279 whole entry, looked up): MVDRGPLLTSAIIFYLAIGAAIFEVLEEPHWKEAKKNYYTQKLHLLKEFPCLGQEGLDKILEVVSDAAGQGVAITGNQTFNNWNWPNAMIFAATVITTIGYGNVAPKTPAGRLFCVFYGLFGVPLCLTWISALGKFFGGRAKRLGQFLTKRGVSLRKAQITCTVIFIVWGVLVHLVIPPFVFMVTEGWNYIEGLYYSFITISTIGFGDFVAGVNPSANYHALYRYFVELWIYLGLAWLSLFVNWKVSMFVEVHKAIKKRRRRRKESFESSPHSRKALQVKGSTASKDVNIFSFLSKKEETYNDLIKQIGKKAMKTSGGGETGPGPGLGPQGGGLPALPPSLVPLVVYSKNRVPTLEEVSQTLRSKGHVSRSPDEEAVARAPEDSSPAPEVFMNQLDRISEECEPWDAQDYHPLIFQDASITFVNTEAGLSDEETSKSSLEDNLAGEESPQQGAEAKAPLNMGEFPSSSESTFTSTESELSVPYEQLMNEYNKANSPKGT

Row | Target | log2 fold change
1 | MGRN1 isoform 2 (UniProt O60291) | 0.016
2 | MAML1 (UniProt Q92585) | 0.369
3 | MED25 isoform 3 (UniProt Q71SY5) | -0.038
4 | IKZF1 isoform 2 (UniProt Q13422) | 0.017
5 | MAPK11 (UniProt Q15759) | 0.169
6 | LOX (UniProt P28300) | -0.245
7 | LAPTM4B (UniProt Q86VI4) | -0.074
8 | MED29 (UniProt Q9NX70) | -0.016
9 | MCM10 (UniProt Q7L590) | -0.066
10 | LDLRAP1 (UniProt Q5SW96) | -0.017
11 | MCOLN3 (UniProt Q8TDD5) | 0.244
12 | JAK3 (UniProt P52333) | -0.178
13 | KIF21A (UniProt H0YI78) | 0.077
14 | MAGEA8 (UniProt P43361) | 0.033
15 | MAPK14 (UniProt Q16539) | 0.238
16 | KCNK5 (UniProt O95279) | -0.101
17 | ING5 (UniProt Q8WYH8) | 0.273
18 | ITPRID2 (UniProt P28290) | 0.022
19 | MFSD12 isoform 3 (UniProt Q6NUT3) | 0.062
20 | LRFN1 (UniProt Q9P244) | 0.059

Each target was assayed with C/C(=N\NC(=O)C1=CC(=CC=C1)S(=O)(=O)N2CCOCC2)/C3=C(C=CC(=C3)Cl)O in the same assay as above.
Summary of the method: as §1

Row | Target | log2 fold change
21 | MGRN1 isoform 2 (UniProt O60291) | 0.079
22 | IGFBP3 isoform 2 (UniProt P17936) | -0.18
23 | MED25 isoform 3 (UniProt Q71SY5) | 0.026
24 | MFSD11 (UniProt O43934) | 0.001
25 | MED29 (UniProt Q9NX70) | 0.008
26 | KIZ (UniProt Q2M2Z5) | 0.018
27 | MAPRE3 isoform 2 (UniProt Q9UPY8) | -0.003
28 | MFAP3 (UniProt P55082) | 0.202
29 | IGFBP6 (UniProt P24592) | -0.215
30 | LRRCC1 (UniProt Q9C099) | -0.671 (active)
31 | MAPK7 (UniProt Q13164) | 0.095
32 | MAGEA8 (UniProt P43361) | 0.038
33 | MAPK14 (UniProt Q16539) | 0.106
34 | IPP (UniProt Q9Y573) | 0.091
35 | KIF13A isoform 4 (UniProt Q9H1H9) | 0.21
36 | MFSD12 isoform 3 (UniProt Q6NUT3) | -0.062
37 | MAP2K5 (UniProt Q13163) | 0.021

The targets below were run with C1=CC(=C(C=C1Cl)C2=NC3=NC=CN=C3C(=N2)NC4=CC=NC=C4)F in the same assay as above.
Summary of the method: as §1

Row | Target | log2 fold change
38 | MAML1 (UniProt Q92585) | 0.004
39 | IGFBP3 isoform 2 (UniProt P17936) | -0.094
40 | ILF3 (UniProt Q12906) | -0.083
41 | MFSD11 (UniProt O43934) | 0.007
42 | LSR (UniProt M0QZL9) | 0.029
43 | MCM10 (UniProt Q7L590) | 0.205
44 | JAK3 (UniProt P52333) | 0.062
45 | MFAP3 (UniProt P55082) | -0.021
46 | MARCHF3 (UniProt Q86UD3) | -0.188
47 | MAPK7 (UniProt Q13164) | 0.02
48 | KCNK5 (UniProt O95279) | -0.128
49 | ITPRID2 (UniProt P28290) | -0.133
50 | LRFN1 (UniProt Q9P244) | -0.028

What follows are targets tested with C1=CC(=CC=C1C2=NC3=C(N2)C=C(C=C3)C(=O)N)OC4=CC=C(C=C4)Cl in the same assay as above.
Summary of the method: as §1

Row | Target | log2 fold change
51 | MGRN1 isoform 2 (UniProt O60291) | 0
52 | MAML1 (UniProt Q92585) | 0.082
53 | MED25 isoform 3 (UniProt Q71SY5) | 0.005
54 | IKZF1 isoform 2 (UniProt Q13422) | -0.006
55 | MAPK11 (UniProt Q15759) | -0.28
56 | LOX (UniProt P28300) | 0.315
57 | LAPTM4B (UniProt Q86VI4) | -0.054
58 | MED29 (UniProt Q9NX70) | 0.062
59 | MCM10 (UniProt Q7L590) | 0.039
60 | LDLRAP1 (UniProt Q5SW96) | 0.252
61 | MCOLN3 (UniProt Q8TDD5) | -0.016
62 | JAK3 (UniProt P52333) | -0.013
63 | KIF21A (UniProt H0YI78) | -0.137
64 | MAGEA8 (UniProt P43361) | -0.075
65 | MAPK14 (UniProt Q16539) | -0.116
66 | KCNK5 (UniProt O95279) | 0.077
67 | ING5 (UniProt Q8WYH8) | -0.119
68 | ITPRID2 (UniProt P28290) | -0.268
69 | MFSD12 isoform 3 (UniProt Q6NUT3) | 0.077
70 | LRFN1 (UniProt Q9P244) | 0
